# Experimental data published in PubChem BioAssay (Tox21).
# A number with no mark means an inactive call. Results filed as inconclusive are left out. Entries that show only a call come without a potency. Calls of active or inactive are those of the source. Unless noted, calls come from the whole dose curve; as a rule, active = well fitted curve in the direction sought with a large enough effect in the repeat runs; inconclusive = weak or mixed curves; inactive = no such curve, though single readings can be large; an effect the other way counts as inactive or inconclusive.
# Key:
# [1] = qHTS assay to identify small molecule agonists of the hypoxia (HIF-1) signaling pathway - cell viability counter screen (AID 1224844; calls by dose curve; note: nearly all actives have a fitted effect of over 50% in size; note: potency is the fitted concentration of half-maximal effect)
# Summary of the method: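 In this counter screen, HRE-bla ME-180 cell viability after 17 hrs of compound exposure at 37C was read by CellTiter-Glo luminescence, multiplexed with the beta-lactamase reporter measurement.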
# [2] = qHTS assay to identify small molecule agonists of H2AX (AID 1224845; active = well fitted activation curve with a large enough effect in the signal ratio in the repeat runs, not every such curve was filed as active; the % refers to the signal ratio; note: potency is the fitted concentration of half-maximal effect)
# Summary of the method: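 Wild-type CHO-K1 cells plated overnight, then exposed 3 hr at 37C to compounds at 15 concentrations (0.76% DMSO). Lysed, then HTRF anti-pH2AX(S139)-cryptate/anti-H2AX-d2 detection after 24 hr at room temperature; emissions 665 and 620 nm.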
# [3] = qHTS assay to identify small molecule agonists of H2AX - cell viability counter screen (AID 1224847; calls by dose curve; note: nearly all actives have a fitted effect of over 30% in size; note: potency is the fitted concentration of half-maximal effect; for activity change, negative = cytotoxicity: top concentration of the series differs between compounds)
# Summary of the method: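 We seed wild-type CHO-K1 cells overnight, treat them for 3 hr at 37C with compounds in 15-concentration series, and quantify remaining viability by CellTiter-Glo luminescence.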
# [4] = qHTS assay to identify small molecule antagonists of the estrogen related receptor (ERR) signaling pathway from Tox21 library (AID 1224848); note: nearly all actives have a fitted effect of over 50% in size; note: potency is the fitted concentration of half-maximal effect
# Summary of the method: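 Tox21 10K compounds in DMSO tested for ERR pathway antagonism in NTP's ERR cell line; 18 h, 37 C exposure; ONE-Glo luminescence.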
# [5] = qHTS assay to identify small molecule agonists of the estrogen related receptor (ERR) signaling pathway from Tox21 library (AID 1224849; calls by dose curve; note: nearly all actives have a fitted effect of over 15% in size); settings: ERR reporter cell line, ONE-Glo luciferase, 18 h; at 92.4 µM (top of the series) unless noted
# Summary of the method: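 Luciferase activity in ERR pathway reporter cells served as the agonist readout; exposure lasted 18 h at 37 C, with ONE-Glo detection after 30 min at room temperature.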
# [6] = qHTS RealTime-Glo MT Cell Viability Assay in HEK293 cells - 32 hour (AID 1224868); note: nearly all actives have a fitted effect of over 50% in size; note: potency is the fitted concentration of half-maximal effect; for activity change, negative = cytotoxic: top concentration of the series differs between compounds
# Summary of the method: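 Assay medium contained NanoLuc luciferase plus cell-permeant prosubstrate, added with HEK293 cells at 600 cells/well. After 5 h at 37 C/5% CO2 compounds were added; plates stayed at 37 C for 40 h with serial luminescence reads.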
# [7] = A CellTox Green Cytotoxicity Assay to monitor cytotoxicity in HEK293 cells - 0 hour (AID 1224869); note: nearly all actives have a fitted effect of over 50% in size
# Summary of the method: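 Real-time, in one plate: 600 HEK293 cells/well with dead-cell DNA dye, pinned compound after 5 h, 37 C incubation over 40 h; viable cells give no appreciable fluorescence.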
# [8] = qHTS RealTime-Glo MT Cell Viability Assay in HepG2 cells - 40 hour (AID 1224870); note: nearly all actives have a fitted effect of over 50% in size; note: potency is the fitted concentration of half-maximal effect
# Summary of the method: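 HepG2 cells mixed with RealTime-Glo MT reagents (NanoLuc plus cell-permeant prosubstrate) were seeded at 600 cells/well, incubated 5 h at 37 C/5% CO2, then pinned with compounds in DMSO; nonlytic luminescence tracked viability during 40 h treatment.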
# [9] = qHTS RealTime-Glo MT Cell Viability Assay in HepG2 cells - 24 hour (AID 1224867); note: nearly all actives have a fitted effect of over 50% in size; note: potency is the fitted concentration of half-maximal effect
# Summary of the method: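 qHTS, HepG2, 600 cells/well, RealTime-Glo (NanoLuc + prosubstrate) added with cells; 5 h preincubation; DMSO compound addition; 37 C; luminescence at 0/8/16/24/32/40 h.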
# [10] = qHTS assay to identify small molecule agonists of the hypoxia (HIF-1) signaling pathway (AID 1224846; active = well fitted activation curve with a large enough effect in the signal ratio in the repeat runs, not every such curve was filed as active; the % refers to the signal ratio)
# Summary of the method: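 ME-180 HRE-bla reporter cells; compounds in DMSO, 17 h at 37C; read-out beta-lactamase via CCF4-AM FRET.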
smiles,measurement,setting,value
CCc1cc(SCc2sc(-c3ccc(C(F)(F)F)cc3)nc2CN2CCN(c3ccc(OC)cc3)CC2)ccc1OCC(=O)O,Potency,[1],3.89 µM (active)
same,Potency,[2],50.5 µM (active)
same,Potency,[3],89.8 µM (active)
same,Potency,[4],17.2 µM (active)
same,"activity change, positive = activation",[5],-62.5%
same,Potency,[6],19.5 µM (active)
same,Potency,[7],inactive
same,Potency,[8],inactive
CCCCCCCCCCCCCCCCCC[N+](C)(C)C,Potency,[1],55.1 µM (active)
same,Potency,[2],inactive
same,Potency,[3],90.1 µM (active)
same,Potency,[4],24.4 µM (active)
same,"activity change, positive = activation",[5],-79.1%
same,Potency,[6],7.79 µM (active)
same,Potency,[7],inactive
O=C1c2ccccc2Cc2ccccc21,Potency,[1],inactive
same,Potency,[2],inactive
same,Potency,[3],inactive
same,"activity change, positive = activation",[5],-18.6%
same,Potency,[9],inactive
same,Potency,[7],inactive
same,Potency,[8],inactive
C[n+]1cc2c3c(ccc2c2ccc4cc5c(cc4c21)OCO5)OCO3,Potency,[1],2.61 µM (active)
same,Potency,[2],0.956 µM (active)
same,Potency,[3],0.852 µM (active)
same,Potency,[4],2.91 µM (active)
same,"activity change, positive = activation",[5],-68.3% [at 19 µM]
same,Potency,[9],0.827 µM (active)
same,Potency,[6],0.522 µM (active)
same,cytotoxicity,[7],-9.5% [at 15.8 µM]
same,Potency,[8],1.04 µM (active)
CC(=O)SC[C@@H](Cc1ccccc1)C(=O)NCC(=O)OCc1ccccc1,Potency,[1],inactive
same,Potency,[2],inactive
same,Potency,[3],inactive
same,Potency,[9],inactive
same,Potency,[6],inactive
same,Potency,[7],inactive
same,Potency,[8],inactive
CSc1ccc(/C=C2/C(C)=C(CC(=O)O)c3cc(F)ccc32)cc1,Potency,[1],10.7 µM (active)
same,Potency,[2],inactive
same,Potency,[3],inactive
same,Potency,[4],inactive
same,"activity change, positive = activation",[5],-7.17% [at 42.5 µM]
same,Potency,[9],inactive
same,Potency,[6],inactive
same,Potency,[7],inactive
same,Potency,[8],inactive
C[C@]12CCC(=O)C=C1CC[C@@H]1[C@@H]2[C@@H](O)C[C@@]2(C)[C@H]1CC[C@]2(O)C(=O)COC(=O)CCC(=O)O,Potency,[1],inactive
same,Potency,[2],inactive
same,Potency,[3],inactive
same,Potency,[9],inactive
same,Potency,[6],inactive
same,Potency,[7],inactive
same,Potency,[8],inactive
CC[C@H]1O[C@]2(CC[C@@H]1C)C[C@@H]1C[C@@H](C/C=C(\C)C[C@@H](C)/C=C/C=C3\CO[C@@H]4[C@H](O)C(C)=C[C@@H](C(=O)O1)[C@]34O)O2,Potency,[1],21.7 µM (active)
same,Potency,[2],44.6 µM (active)
same,Potency,[3],50 µM (active)
same,Potency,[4],30.4 µM (active)
same,"activity change, positive = activation",[5],-67.4%
same,Potency,[9],43.3 µM (active)
same,Potency,[6],24.3 µM (active)
same,Potency,[7],inactive
same,Potency,[8],43.3 µM (active)
CSc1ccc(C(=O)c2[nH]c(=O)[nH]c2C)cc1,Potency,[1],inactive
same,Potency,[2],inactive
same,Potency,[3],inactive
same,Potency,[4],inactive
same,Potency,[9],inactive
same,Potency,[6],inactive
same,Potency,[7],inactive
same,Potency,[8],inactive
C[n+]1ccn(Cc2ccccc2)c1,Potency,[1],inactive
same,Potency,[2],inactive
same,Potency,[3],inactive
same,"activity change, positive = activation",[5],-31.8%
same,Potency,[9],inactive
same,Potency,[7],inactive
same,Potency,[8],inactive
Cc1cccc2c1cc1ccc3cccc4ccc2c1c34,Potency,[1],inactive
same,Potency,[2],inactive
same,Potency,[3],inactive
same,Potency,[4],inactive
same,"activity change, positive = activation",[5],35.4% (active)
same,Potency,[9],inactive
same,Potency,[7],inactive
same,Potency,[8],inactive
O=C(OCC(COC(=O)c1ccccc1)(COC(=O)c1ccccc1)COC(=O)c1ccccc1)c1ccccc1,Potency,[1],inactive
same,Potency,[2],inactive
same,Potency,[4],inactive
same,"activity change, positive = activation",[5],9.84%
same,Potency,[9],inactive
same,Potency,[6],48.9 µM (active)
same,Potency,[7],inactive
same,Potency,[8],inactive
O=C(c1ccc(O)cc1O)c1ccc(O)cc1O,Potency,[1],inactive
same,Potency,[2],inactive
same,Potency,[9],inactive
same,Potency,[6],inactive
same,Potency,[7],inactive
same,Potency,[8],inactive
CC(NN)c1ccccc1 (centres undefined),"activity change, negative = cytotoxicity",[1],1.2% [at 15.8 µM]
same,activation (H2AX phosphorylation),[2],-2.63% [at 31.6 µM]
same,"activity change, negative = cytotoxicity",[9],1.66% [at 15.8 µM]
same,"activity change, negative = cytotoxic",[6],1.03% [at 15.8 µM]
same,cytotoxicity,[7],-1.54% [at 15.8 µM]
same,"activity change, negative = cytotoxic",[8],-0.13% [at 15.8 µM]
CC(C)(C)c1ccc(C(=O)CCCN2CCC(OC(c3ccccc3)c3ccccc3)CC2)cc1,Potency,[1],19 µM (active)
same,Potency,[2],inactive
same,Potency,[3],55.2 µM (active)
same,Potency,[9],21.3 µM (active)
same,Potency,[6],9.52 µM (active)
same,Potency,[8],19 µM (active)
CC1=NC(C)OC1C (centres undefined),Potency,[1],inactive
same,Potency,[2],inactive
same,Potency,[9],inactive
same,Potency,[7],inactive
same,Potency,[8],inactive
CCCCCCCCOc1ccccc1C(=O)Nc1ccc(C(=O)OCC[N+](C)(CC)CC)cc1,Potency,[1],7.56 µM (active)
same,Potency,[2],inactive
same,Potency,[6],19 µM (active)
same,Potency,[7],inactive
same,Potency,[8],inactive
Oc1cc2ccccc2c2ccccc12,Potency,[1],7.76 µM (active)
same,Potency,[2],17.9 µM (active)
same,Potency,[3],28.4 µM (active)
same,Potency,[9],11 µM (active)
same,Potency,[6],11 µM (active)
same,Potency,[7],inactive
same,Potency,[8],11 µM (active)
CC(C)(C)C1CCC(CC2=C(O)c3ccccc3C(=O)C2=O)CC1 (centres undefined),Potency,[1],inactive
same,Potency,[2],inactive
same,"activity change, positive = activation",[5],-24.7% [at 42.5 µM]
same,Potency,[9],inactive
same,Potency,[6],inactive
same,Potency,[7],inactive
same,Potency,[8],inactive
COC(=O)C1=C(C)NC(C)=C(C(=O)OCCc2ccc(N3CCN(C(c4ccccc4)c4ccccc4)CC3)cc2)C1c1cccc([N+](=O)[O-])c1 (centres undefined),Potency,[1],inactive
same,Potency,[2],inactive
same,Potency,[9],inactive
same,Potency,[6],inactive
same,Potency,[7],inactive
same,Potency,[8],inactive
CCc1cc(Cc2cc(CC)c(N)c(CC)c2)cc(CC)c1N,Potency,[1],inactive
same,Potency,[10],inactive
same,Potency,[3],89.8 µM (active)
same,Potency,[4],27.3 µM (active)
same,"activity change, positive = activation",[5],-60.8%
same,Potency,[9],inactive
same,Potency,[6],38.9 µM (active)
same,Potency,[7],inactive
same,Potency,[8],inactive
CN(C)C(=O)C1(N2CCCCC2)CCN(CC[C@@]2(c3ccc(Cl)c(Cl)c3)CN(C(=O)c3ccccc3)CCO2)CC1,Potency,[1],45.8 µM (active)
same,Potency,[2],47.2 µM (active)
same,Potency,[4],28.6 µM (active)
same,"activity change, positive = activation",[5],-73.9%
same,Potency,[9],20.4 µM (active)
same,Potency,[6],10.2 µM (active)
same,Potency,[7],inactive
same,Potency,[8],18.2 µM (active)
